From PubChem
Sampled rows, rich in hits. Any-hit rate of the full collection: about 5.7%.
Nrf2 block – inhibitors of Nrf2 signaling. A549 ARE-Fluc reporter, luciferase luminescence, 18-24 h. Potency, µM (titrated, usually from 46 µM), actives largely listed as inhibitors. 2.1% of 360,000 active. AID 504444; further: nearly all actives have a fitted effect of over 60% in size
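Nrf2 function is reported as luminescence of an ARE-controlled luciferase in A549 cells. Compounds were tested at several concentrations, and a CellTiter-Fluor read on the same wells flagged cytotoxicity.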
Giardia killer – kills Giardia lamblia | activity change, % at 7.66 µM, hits read low | AID 540267 | Giardia lamblia trophozoite viability | 0.15% of 340,000 active; in the data active means activity change below about -80%; inconclusive means between about -30% and that limit;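 further: parasites exposed to compound for two days anaerobically before the ATP read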
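Each well holds 100 Giardia trophozoites and compound. After two days (48 hrs) at 37 deg C in anaerobic conditions, ATP is quantified by luminescence.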
PI4K2A block – blocks human PI4K2A kinase activity | Q9BTU6 | purified PI4K2A, ADP-Glo luminescence, 1 h; stronger effect = lower value | activity change, negative = inhibition, % at 76.9 µM | 0.13% of 420,000 active; in the data active means activity change below about -50%; inconclusive means mostly about -30% to -49%
Target sequence (Q9BTU6 whole entry, looked up): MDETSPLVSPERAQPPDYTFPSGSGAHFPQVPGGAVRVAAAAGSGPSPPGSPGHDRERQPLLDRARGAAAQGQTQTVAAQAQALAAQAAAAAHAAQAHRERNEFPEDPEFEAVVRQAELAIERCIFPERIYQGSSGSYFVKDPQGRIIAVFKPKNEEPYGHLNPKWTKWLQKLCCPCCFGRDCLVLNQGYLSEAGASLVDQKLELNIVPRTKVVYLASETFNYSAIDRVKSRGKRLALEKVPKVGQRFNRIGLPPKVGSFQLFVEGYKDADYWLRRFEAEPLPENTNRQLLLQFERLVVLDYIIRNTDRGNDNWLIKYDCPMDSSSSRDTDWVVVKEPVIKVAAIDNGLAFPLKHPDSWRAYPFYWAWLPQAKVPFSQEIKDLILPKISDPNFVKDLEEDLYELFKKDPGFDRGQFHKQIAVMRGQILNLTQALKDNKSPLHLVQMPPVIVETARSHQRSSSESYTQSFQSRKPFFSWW
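In this quantitative HTS, ADP production by PI4K2A was quantified luminescently after 1 h at ambient temperature; 100 microM adenosine served as plate-quality control.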
KB-3-1 cytotox – kills parental KB-3-1 adenocarcinoma cells; KB-3-1 viability, CellTiter-Glo ATP luminescence, 72 h; Potency, µM (doses to about 46.1 µM), actives largely listed as cytotoxic; 1.4% of 400,000 active; AID 1347075; further: nearly all actives have a fitted effect of over 60% in size
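Parental KB-3-1 viability, qHTS format: 72 h compound exposure, 37 °C; CellTiter-Glo; media-only wells and DMSO plates as controls; concentration-effect fits on corrected data.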
A549 tox – kills or reduces viability of A549 cells in Nrf2 counter-screen; A549 ARE-Fluc cells, CellTiter-Fluor viability, 18-24 h; Potency, µM (highest dose often 46 µM), most hits filed as inhibitors; 0.16% of 390,000 active; AID 504648
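Cytotoxicity counterscreen: CellTiter-Fluor fluorescence was measured in A549 ARE_Fluc cells after 18-24 h of compound exposure in a concentration series. The subsequent BugLite luminescent read reports ARE-luciferase activity.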
KB-V1 MDR tox – kills drug-selected multidrug resistant KB-V1 cells; KB-V1 MDR cells viability, CellTiter-Glo, 72 h; Potency, µM (top dose mostly 46.1 µM), actives largely listed as cytotoxic; 3.4% of 400,000 active; AID 1347076; further: nearly all actives have a fitted effect of over 60% in size
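Compound-treated KB-V1 multidrug-resistant cells, 72 h, 37 degrees C; viability by CellTiter-Glo. Fitted qHTS curves give the values.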
Hits are given with their value; – = inactive; ? = inconclusive; · = no result given. Unless noted, the call rests on the fitted dose curve; in most records, active means well fitted curve in the direction sought with a large enough effect; inconclusive means small, poorly fitted or top-dose-only effect, or another doubt; inactive means no such curve, though single readings can be large; an effect the other way counts as inactive or inconclusive.

SMILES | Nrf2 block | Giardia killer | PI4K2A block | KB-3-1 cytotox | A549 tox | KB-V1 MDR tox
NC(=O)c1c(Br)n(C2OC(CO)C(O)C2O)c2ncnc(N)c12 (stereo not given) | ? | – | – | 4.11µM | ? | 9.2µM
O=[N+]([O-])c1ccc2c(c1)C(c1ccccc1)=NCCN2 | – | – | – | – | – | ?
COc1cc2c(c3oc4cccc(O)c4c(=O)c13)[C@@H]1C=CO[C@@H]1O2 | · | · | – | · | · | ·
CCOc1ccc(NCc2cccn2-c2nnc(N3CCC(C(=O)NCC(C)c4ccccc4)CC3)s2)cc1 (stereo not given) | 15µM | · | – | · | – | ·
O=C(Nc1ccc2nc(SCC(=O)N3CCCc4ccccc43)sc2c1)c1cccc(F)c1 | ? | · | – | · | – | ·
O=[N+]([O-])c1ccc(N(CCO)CCO)c2c1no[n+]2[O-] | · | · | ? | 4.6µM | · | 21µM
N[C@@H](Cc1ccc(Oc2cc(I)c(O)c(I)c2)c(I)c1)C(=O)O | · | · | – | · | · | ·
CNC(=O)Oc1ccc(-c2cn3cc(C)ccc3n2)cc1 | 1.16µM | -108.2 | ? | – | ? | 18.4µM
Cc1ccc(NCc2cccn2-c2nnc(N3CCC(C(=O)NCc4ccc(OC(C)C)cc4)CC3)s2)cc1 | 26µM | · | – | · | – | ·
CC(C)c1oc(=O)cc2c1[C@@H](O)[C@H]1OC(=O)[C@@]3(C)C[C@@H](O)[C@@H](O)[C@@]2(C)C13 (stereo not given in full) | 18.4µM | – | – | 8.2µM | ? | –
CN(C)c1c([N+](=O)[O-])cc(N2C(=O)C=CC2=O)cc1[N+](=O)[O-] | ? | – | – | ? | ? | –
CCOc1ccc(NCc2cccn2-c2nnc(N3CCC(C(=O)NCc4ccc(C)cc4)CC3)s2)cc1 | ? | · | – | · | – | ·
C=Cc1cc(OC)c2c(c1)c(=O)oc1c2cc(OC)c2c(O)ccc(C3OC(C)C(O)C(C)(O)C3O)c21 (stereo not given) | 2.06µM | – | – | ? | 5.17µM | 18.4µM
CCOc1ccc(CCNC(=O)c2cnc3sc(N4CCCC4)nn3c2=O)cc1 | 11.6µM | · | – | · | – | ·
COC(=O)c1ccc(NC(=O)CSc2nc3ccc(N4C(=O)C5C6C=CC(C6)C5C4=O)cc3s2)cc1 (stereo not given) | 18.4µM | – | – | 20.6µM | ? | 20.6µM
OCCNc1c2c(nc3ccccc13)CCCC2 | – | – | – | – | – | –
COc1cc2c(cc1OC)-c1c(OC)c(OC)cc3c1[C@H](C2)N(C)CC3 | – | – | ? | ? | – | 13µM
Cc1ccc(NC(=O)c2snnc2C)cc1Cl | ? | – | – | ? | – | 10µM
CN1CC[C@@]2(C)c3cc(O)ccc3N(C)[C@@H]12 | – | – | ? | ? | 23.1µM | –
CCOc1cc(/C=N/NC(=O)c2cccs2)ccc1OC(=O)N1CCOCC1 | ? | – | – | – | – | –
N#Cc1cn(C2OC(CO)C(O)C2O)c2ncnc(N)c12 (stereo not given) | ? | – | -51.2 | 0.0073µM | ? | ?
Cc1sc2ncnc(SCC(=O)Nc3ccc(S(=O)(=O)N4CCOCC4)cc3)c2c1C | ? | – | – | – | – | –
CN1CC[C@@]2(C)c3cc(O)ccc3N(C)C2O1 (stereo not given in full) | – | – | – | – | – | –
CC1(C)CC/C(=C/c2ccc(Cl)cc2)C1(O)Cn1cncn1 (stereo not given) | · | · | – | · | · | ·
CCCCc1nc2ccccc2c(=O)n1-c1ccc(Cl)cc1[N+](=O)[O-] | – | – | – | – | – | 4.1µM
C/C(=C\[C@@H](NP(=O)(c1ccccc1)c1ccccc1)c1ccccc1)CO[Si](c1ccccc1)(c1ccccc1)C(C)(C)C | ? | – | – | ? | ? | –
COC1CC2C=C(C)C=CC=CC(=O)NC(c3ccccc3)CC=CCCC(O)CC(=O)C2=C1O (stereo not given) | · | · | – | 5.8µM | · | 5.8µM
CCOc1ccc(CCNC(=O)c2cc3c(-c4cccc(OC)c4)nn(C)c3s2)cc1OCC | 18µM | · | – | ? | – | 23µM
O=[N+]([O-])c1ccc(Cl)c([N+](=O)[O-])c1 | ? | – | – | ? | – | 16.4µM
CCCNC1=C(C)C(=O)C2=C(C1=O)C(COC(N)=O)[C@]1(OC)C3NC3CN21 (stereo not given in full) | ? | ? | – | 18µM | – | –
